Compounds with a hit are over-represented: about 6.8% of the library has one in this group of screens.
C diff HTS: C. difficile growth inhibitors, primary screen, HTS; 0.25% of 86,000 active; Clostridium difficile clinical isolate growth, OD600, 24 h; active compounds read low; growth activity, negative = inhibition, % at 16 µg/mL (by protocol);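 active = mean growth activity at or below -80% and every replicate also at or below -80%; inconclusive = mean at or below -80% but some replicate above -80%; inactive = mean growth activity above -80%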;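 also: 0% = DMSO wells and -100% = levofloxacin 16 µg/mL wells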
Pf Dd2 growth: P. falciparum Dd2 growth inhibitors, primary screen, SYBR Green fluorescence, single dose replicates; activity change, % at 10 µM; 72 h; active compounds read low; 2.3% of 94,000 active; AID 1159554, 2015; in the data active = activity change below about -80%; inconclusive = no clear call, values can overlap the other calls
T cruzi growth-1: T. cruzi intracellular proliferation inhibitors, primary screen, cell-based, beta-gal Tulahuen parasites, NIH3T3 host, luminescence; T. cruzi beta-gal in NIH3T3, GalScreen luminescence, 90 h; inhibition, % at 8.34 µM; 5.9% of 77,000 active; AID 624255, 2012;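 active = mean inhibition above about 93%, with at least 55% of replicates each passing it, limit read from the data, passing the limit was not always enough; inconclusive = only one of those two conditions holds; inactive = neither condition holds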
T cruzi growth-2: T. cruzi intracellular proliferation inhibitors, confirmation, cell-based, NIH3T3 host, beta-gal parasite, luminescence, cherry-pick | inhibition, % at 8.35 µM | 72% of 5,600 active | shares compounds with T cruzi growth-1 | T. cruzi beta-gal in NIH3T3, GalScreen luminescence, 90 h | AID 651739, 2012;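 active = mean replicate inhibition above about 95% and at least 55% of replicates individually reaching it, limit read from the data; inconclusive = only one of the two criteria is met; inactive = neither criterion is met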
T cruzi growth-3: inhibitors of intracellular T. cruzi replication, confirmation, NIH3T3 host cells, beta-gal parasites, cherry-pick, set 2 | shares compounds with T cruzi growth-1 | T. cruzi beta-gal in NIH3T3, GalScreen luminescence, 90 h | inhibition, % at 2.09 µM | 21% of 5,600 active | AID 651740, 2012;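 active = mean inhibition above about 95%, with at least 55% of replicates also reaching it, limit read from the data; inconclusive = meets just one of the two conditions; inactive = meets neither condition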;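 also: plate controls were neutral control median for no effect and positive control median for full effect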
NIH3T3 tox: cytotoxicity in mouse NIH/3T3 fibroblasts, confirmation, cytotoxicity control for T. cruzi proliferation inhibitor project, cell-based, cherry-pick, single point. NIH/3T3 viability, CellTiter-Glo ATP luminescence, 90 h. cytotoxicity (signal decrease), % at 8.35 µM. AID 651742, 2012. 14% of 5,600 active. shares compounds with T cruzi growth-1;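 active = mean signal decrease across replicates above about 35% based on untreated-well scatter, with enough replicates individually passing, limit read from the data; inconclusive = no rule stated though some were filed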;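 also: 0% = median of neutral control wells and 100% = median of positive control wells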
3T3 cytotox 2: NIH/3T3 fibroblast cytotoxicity, confirmation, cytotoxicity control, cell-based, cherry-pick, single point, set 2 | shares compounds with T cruzi growth-1 | NIH/3T3 viability, CellTiter-Glo ATP luminescence, 90 h | AID 651744, 2012 | 56% of 5,600 active | inhibition, % at 24.9 µM;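 active = mean loss of cell viability signal at or above a set limit, and enough replicates individually reaching it; inconclusive = meets only the mean limit or only the replicate share; inactive = meets neither condition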;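 also: 0% = median of neutral control wells and 100% = median of positive control wells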
* = called active by the depositor; u = inconclusive; x = no result shown.

SMILES | C diff HTS | Pf Dd2 growth | T cruzi growth-1 | T cruzi growth-2 | T cruzi growth-3 | NIH3T3 tox | 3T3 cytotox 2
CN(C)C(=O)c1cccc(-c2ccc3c(c2)[C@H]2[C@H](CCN2C(=O)C2CCOCC2)[C@@H](CO)N3)c1 | 1 | 7 | u | 99* | 31 | -39 | -9
CC(=O)N1CCCCN2[C@@H](CO)[C@@H](c3ccc(-c4ccncc4)cc3)[C@@H]2C1 | -7 | 19 | 54 | x | x | x | x
COc1ccc(NC(=O)Nc2ccc3c(c2)CC(=O)N([C@H](C)CO)C[C@@H](C)[C@H](CN(C)CC2CCCCC2)O3)cc1 | 9 | -7 | 101* | 96* | 70 | 28 | 106*
C[C@H](CO)N1C[C@H](C)[C@H](CN(C)S(=O)(=O)c2cccs2)Oc2ncc(-c3cc4ccccc4o3)cc2C1=O | 15 | -75 | 123* | 110* | 75 | 35* | 15
C[C@@H]1CN([C@@H](C)CO)C(=O)Cc2cc(NC(=O)C3CC3)ccc2O[C@@H]1CN(C)S(=O)(=O)c1cccs1 | 5 | 3 | 19 | x | x | x | x
CNC[C@@H]1Oc2ccc(NC(=O)NC3CCCCC3)cc2CC(=O)N([C@H](C)CO)C[C@H]1C | -7 | 48 | 119* | 22 | -25 | 10 | -13
C[C@H](O)C#Cc1ccc([C@@H]2[C@@H](CO)N3CCCCN(C(=O)c4ccc5c(c4)OCO5)C[C@@H]23)cc1 | -9 | 4 | 97* | 105* | 32 | 31 | 44*
C[C@@H]1CCCCO[C@@H](CN(C)C(=O)Nc2cccc3ccccc23)[C@@H](C)CN([C@H](C)CO)C(=O)c2cc(NC(=O)Nc3ccccc3)ccc2O1 | 2 | -69 | 25 | x | x | x | x
COc1ccc(S(=O)(=O)Nc2ccc3c(c2)C(=O)N([C@H](C)CO)C[C@H](C)[C@H](CN(C)C(=O)Nc2ccccc2)OCCCC[C@@H](C)O3)cc1 | 1 | -7 | 17 | x | x | x | x
O=C([C@H]1[C@H](CO)[C@H]2Cn3c(cccc3=O)[C@@H]1N2Cc1cccc(Cl)c1)N1CCOCC1 | 7 | x | 100* | -38 | 27 | -10 | -2
O=C(C[C@@H]1C=C[C@H](NC(=O)c2ccc(F)cc2)[C@H](CO)O1)NCCc1ccncc1 | x | 5 | -13 | x | x | x | x
CO[C@@H]1CN(C)C(=O)c2ccc(NC(=O)c3nc4ccccc4s3)cc2OC[C@H](C)N(Cc2cncnc2)C[C@@H]1C | x | -67 | x | x | x | x | x
C[C@@H]1CN([C@@H](C)CO)C(=O)c2cc(NC(=O)c3ccncc3)ccc2O[C@@H]1CN(C)Cc1ccc(C(=O)Nc2ccccc2N)cc1 | 1 | -73 | x | x | x | x | x
COc1ccc(CN2CC3(CN(C(=O)c4ccccc4)C3)c3c([nH]c4cc(OC)ccc34)[C@@H]2CO)cc1 | -2 | -48 | x | x | x | x | x
COc1ccc2c3c(n(C)c2c1)[C@@H](CO)N(CC1CCOCC1)CC31CN(Cc2nccs2)C1 | 8 | -74 | x | x | x | x | x
COc1ccc(CN(C)C[C@H]2OCCCC[C@H](C)Oc3ccc(NC(=O)Nc4cccc5ccccc45)cc3C(=O)N([C@H](C)CO)C[C@H]2C)cc1 | -13 | -90* | u | 98* | 106* | 28 | 55*
COc1ccc(NC(=O)N(C)C[C@@H]2Oc3ccc(NC(=O)NC(C)C)cc3CC(=O)N([C@@H](C)CO)C[C@H]2C)cc1 | -3 | 20 | 42 | x | x | x | x
O=C(Nc1ccccc1)N1CCCCN2[C@H](CO)[C@H](c3ccc(C#CC4CC4)cc3)[C@@H]2C1 | -3 | -5 | 76 | x | x | x | x
C[C@H]1CN([C@@H](C)CO)C(=O)c2cccc(NS(=O)(=O)c3ccccc3)c2O[C@H]1CN(C)S(=O)(=O)c1ccccc1 | -6 | -20 | 11 | x | x | x | x
CCCN1[C@@H]2c3ccc(/C=C/c4ccccc4)c(=O)n3C[C@@H]2[C@@H](CO)[C@@H]1C(=O)N1CCOCC1 | 22 | -7 | 86 | x | x | x | x
COCC(=O)Nc1ccc2c(c1)OC[C@@H](C)N(C(=O)c1cccnc1)C[C@H](C)[C@H](OC)CN(C)C2=O | -2 | 16 | -20 | x | x | x | x
CO[C@H]1CN(C)C(=O)c2ccc(NC(=O)C3CC3)cc2OC[C@@H](C)N(C(=O)c2cccnc2)C[C@@H]1C | x | -1 | 109* | -18 | -18 | -12 | -4
C[C@@H]1CN([C@@H](C)CO)S(=O)(=O)c2ccc(C#CC3CC3)cc2O[C@H]1CN(C)Cc1ccccc1F | 15 | -38 | 101* | 95* | 109* | 60* | 106*
C[C@@H]1CCCCO[C@@H](CN(C)C(=O)Nc2ccc3c(c2)OCO3)[C@H](C)CN([C@H](C)CO)C(=O)c2cc(NC(=O)Nc3cccc4ccccc34)ccc2O1 | -6 | -12 | x | x | x | x | x
C[C@@H]1CN([C@H](C)CO)C(=O)c2ccccc2-c2ccccc2CO[C@H]1CN(C)C(=O)Oc1ccccc1 | x | -26 | 3 | x | x | x | x
SMILES | C diff HTS | Pf Dd2 growth | T cruzi growth-1 | T cruzi growth-2 | T cruzi growth-3 | NIH3T3 tox | 3T3 cytotox 2
COc1ccc(S(=O)(=O)Nc2cccc3c2O[C@@H](CN(C)S(=O)(=O)c2ccc(OC)cc2)[C@H](C)CN([C@H](C)CO)C3=O)cc1 | 5 | 17 | x | x | x | x | x
C[C@@H]1CN([C@H](C)CO)C(=O)c2cc(NC(=O)C3CCCCC3)ccc2O[C@@H](C)CCCCO[C@@H]1CN(C)Cc1ccc(C(F)(F)F)cc1 | 4 | -35 | u | 93 | 113* | -5 | -20
CCC(=O)N1CCCCN2[C@@H](CO)[C@@H](c3ccc(/C=C/c4ccccc4)cc3)[C@@H]2C1 | 28 | -23 | 118* | 99* | 80 | 7 | 105*
C/C=C/c1ccc([C@H]2[C@@H](CNS(C)(=O)=O)N(CC3CCCC3)[C@H]2CO)cc1 | 10 | -10 | 50 | x | x | x | x
COc1ccc(NC(=O)Nc2ccc3c(c2)C(=O)N([C@H](C)CO)C[C@H](C)[C@H](CN(C)C(=O)Nc2ccc(F)cc2)OCCCC[C@H](C)O3)cc1 | -4 | 5 | 73 | x | x | x | x
CN1c2ccc(-c3ccccc3)cc2[C@@H]2[C@@H](CCN2C(=O)c2ccccn2)[C@H]1CO | 54 | 13 | 105* | 102* | 43 | 13 | 21
CC(C)C#Cc1ccc2c(c1)O[C@H](CN(C)C(=O)c1ccccc1)[C@@H](C)CN([C@@H](C)CO)S2(=O)=O | 29 | -61 | 85 | x | x | x | x
